In PubChem BioAssay AID720513 (Broad Institute, 2013):
Screen size: about 2,100 compounds; about 480 (23%) were called active. Another 5% or so got no clear call; they are omitted.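 How the source made its calls: active means fitted curve reaches 40% activation at or below the top valid concentration, in every replicate test; inconclusive means replicate tests disagree on the call; inactive means the rest, including activity in the opposite direction.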 Only a sample is shown. Measured potencies and affinities stand elsewhere.

Assay: activators raising PGC1a acetylation in cells, dose response, cell-based, cherry-picked samples, set 6 (AID 720513);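 further: cells made to overexpress flag tagged PGC1a plus GCN5 acetyltransferase by viral infection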
Details: U2OS PGC1a acetylation AlphaLISA, overnight, 0 = neutral, -100 = inhibitor control; series mostly up to 19.5 µM; activation (acetylation increase): at the top concentration

Activation (acetylation increase), inactive:
COC(=O)COc1c(/C=C\c2nc(O)c([N+](=O)[O-])c(=O)[nH]2)cccc1OC 7.96%
COc1cccc(C(=O)Nn2cnnc2)c1OC -11.2%
Cc1ccc(N)cc1S(=O)(=O)N(C)C 34.7%
COc1ccc(C(=O)NCCCSC)cc1OC1CCN(C(C)C)CC1 7.64%
C[C@@H]1CN([C@@H](C)CO)C(=O)c2cc(-c3cccc(C#N)c3)cnc2O[C@H]1CN(C)C(=O)c1ccccn1 -9.58%
Cc1cc(C)c(C#N)c(N2CCN(c3ccccc3)CC2)n1 -14.4%
Cc1cc(S(=O)(=O)Nc2ccc3ccccc3c2)c(C)s1 -23.3%
C=CS(=O)(=O)N(Cc1ccccc1Br)[C@H](CO)Cc1ccccc1 -31.4%
C=CCSc1nccc(-c2cc(Cl)sc2Cl)n1 34.1%
O=C1C(Cl)=C(N2CCOCC2)C(=O)N1CCc1ccccc1 11.4%
O=C(CCC1CCCN(C(=O)c2cc(C3CC3)[nH]n2)C1)N1CCN(c2ccccn2)CC1 (stereo unspecified) 18.2%
CN(C)c1ccnc2sc(C(N)=O)c(N)c12 -20.8%
Cc1noc(C)c1S(=O)(=O)N(C)C[C@H]1Oc2ccc(NS(=O)(=O)c3cccs3)cc2C(=O)N([C@H](C)CO)C[C@H]1C 9.57%
Nc1cc(N)nc(SCC(=O)Nc2ccccc2N2CCOCC2)n1 -30.2%
CCOc1ccc(/C=C/C(=O)Oc2ccccc2)cc1 -2.16%
CCOC(=O)CS(=O)(=O)c1nc(-c2ccccc2)cc(C(F)(F)F)n1 -100%
CSc1cccc(N2CC(C(=O)NCCN3C(=O)S/C(=C\c4cccnc4)C3=O)CC2=O)c1 (stereo unspecified) 7.23%
CN(C)C(=O)C[C@@H]1CC[C@@H]2[C@H](COC[C@@H](O)CN2C(=O)C2CCOCC2)O1 -7.2% [at 10 µM]
CC(C)C#Cc1ccc([C@@H]2[C@H]3CN(C(=O)NC4CCCC4)CC(=O)N3[C@H]2CO)cc1 20.8%
Cc1ccccc1OCC(=O)OCC(=O)NCc1ccc2c(c1)OCO2 -2.91%
O=C(CN(Cc1ccc2c(c1)OCO2)C(=O)CNS(=O)(=O)c1ccccc1)NCc1ccco1 6.43%
CC(=O)Nc1cccc(-c2ccnc3c2CC(C)(C(=O)Nc2ccc4c(c2)OCO4)O3)c1 (stereo unspecified) 13.7%
Cn1c(SC2=CS(=O)(=O)c3ccccc32)nc2ccccc21 -91.8%
CCOC(=O)CNC(=O)OC1CCN2Cc3ccccc3N=C12 (stereo unspecified) -16.2%
CN(C)CCNc1oc(COc2ccc(-c3ccccc3)cc2)nc1C#N -99.8%
C[C@H](CO)N1C[C@H](C)[C@@H](CN(C)C(=O)c2ccccn2)Oc2ncc(-c3cccc(C#N)c3)cc2C1=O 1.18%
Cc1nc(N(CCO)C2CCCCC2)c2nnn(Cc3ccccc3)c2n1 -1.58%
C[C@H](NC(=O)C[C@H]1CC[C@@H](NC(=O)C2CC2)[C@H](CO)O1)c1ccccc1 -6.11%
C[C@@H]1CCCCO[C@@H](CN(C)C(=O)c2ccncc2)[C@@H](C)CN([C@H](C)CO)C(=O)c2cc(NC(=O)CCCCCC(=O)Nc3ccccc3N)ccc2O1 -5.98%
O=C(CSc1nc2cc(Cl)ccc2s1)NCC1CCCO1 (stereo unspecified) 4.04%
COc1ccccc1CNC(=O)C[C@@H]1CC[C@@H]2[C@H](COC[C@H](O)CN2C(=O)Nc2ccc(Cl)cc2)O1 32.8%
CN1CCN(C(=O)C[C@@H]2CC[C@@H]3[C@H](COC[C@H](O)CN3CC3CCCCC3)O2)CC1 -4.22%
Cc1ccc(Nc2nc(-c3c(C)nc4ncccn34)cs2)cc1 -31.5%
Cc1cnc(NC(=O)c2nn(C)cc2[N+](=O)[O-])s1 12.9%
C[C@@H]1CN([C@H](C)CO)C(=O)c2cc(NC(=O)Nc3ccc(F)cc3)ccc2O[C@@H](C)CCCCO[C@@H]1CN(C)C(=O)NC1CCCCC1 2%
CCCc1nc2c(=O)n(C)c(=O)nc-2n(C)n1 -98%
O=C1/C(=C/c2ccccc2[N+](=O)[O-])COc2ccccc21 -86.7%
COc1ccccc1N=C1NC(=O)/C(=C/c2ccc(N(C)C)cc2)S1 -4.74%
O=C1C=CCCN1C(=O)/C=C/c1ccccc1Cl -85%
Cn1nc(C(C)(C)C)cc1NC(=O)C1(C)CCN1C(=O)C1(c2ccccc2)CCCC1 (stereo unspecified) 1.04%
COc1ccc(-c2onc(C)c2-c2ccc(C(=O)OC(C)C)o2)c(O)c1 14.5%
N#Cc1ccc(CCc2ccccc2)[nH]c1=O 2.14%
NS(=O)(=O)c1ccc(-c2ccc(/C=C3\C(=O)Nc4cc(Cl)ccc43)o2)cc1 -10.5%
O=C(Nc1nc2c(s1)CN(Cc1ccccc1)CC2)c1c(F)cccc1F -21.4%
COc1ccc(-c2[nH]ncc2CN(C)C(C)c2ccon2)cc1F (stereo unspecified) -24.4%
COc1ccc(OC)c(-n2c(-c3ccc(C)cc3)n[nH]c2=S)c1 18.7%
COc1cccc(-n2c(-c3cccc(S(=O)(=O)N(C)C)c3)n[nH]c2=S)c1 -8.6%
CCn1cc(C(=O)NCc2cccnc2)c2cc(OC)c(OC)cc2c1=O 12.7%
COc1ccc2nc(NCc3cccnc3)sc2c1 -12.2%
CCC(C)C(NC(=O)C1CCC(C)CC1)C(=O)NCc1cccnc1 (stereo unspecified) 28.8%
Cc1ccc(S(=O)(=O)Nc2ccccc2C(=O)NCc2cccnc2)cc1 -21.2%
COc1cccc(S(=O)(=O)N[C@H]2CC[C@H](CC(=O)NCc3ccc(F)cc3)O[C@@H]2CO)c1 19.6%
COc1cccc(Cn2c(NCc3cccnc3)nc3c2c(=O)n(C)c(=O)n3C)c1 -13.5%
C[C@H]1CN([C@@H](C)CO)C(=O)c2cc(C3=CCCC3)cnc2O[C@@H]1CN(C)C(=O)c1cccnc1 7.97%
Cc1ccccc1S(=O)(=O)N[C@H]1CC[C@H](CCn2cc(Cc3ccccc3)nn2)O[C@@H]1CO -0.755%
COc1ccccc1C#Cc1ccc2c(c1)O[C@@H](CN(C)Cc1cccnc1)[C@H](C)CN([C@@H](C)CO)S2(=O)=O -89.7%
CO[C@H]1CN(C)C(=O)c2cc(NS(=O)(=O)c3cn(C)cn3)ccc2OC[C@@H](C)NC[C@H]1C -17.3%
CCCCN(c1ccccc1)c1ncnc(N)c1[N+](=O)[O-] -11.8%
COC(=O)c1cccc(NC(=O)CSc2nnc(C)n2C)c1 -21.3%
COc1ccccc1Nc1nc(NCCC(C)C)nc(N)c1[N+](=O)[O-] 27%
Cn1nnnc1Sc1ncnc2scc(-c3cccc(S(C)(=O)=O)c3)c12 -11.9%
